# Test results published in PubChem BioAssay (NCATS).
# Records with an inconclusive call do not appear. Active and inactive are the calls of the source. Unless noted, calls come from the whole dose curve; as a rule, active = well fitted activation curve with a large enough effect in the main read-out, with a control signal flat (not every such curve was filed as active); inconclusive = small, poorly fitted or top-dose-only effect, or effect the other way, or a change in a side signal; inactive = flat fitted curve, though single readings scatter.
# Molecular target: 3',5'-cyclic-AMP phosphodiesterase 4B (Homo sapiens) (UniProt Q07343)
# Assay: qHTS Assay for Inhibitors of PDE-IV (AID 607); note: % of control where 0% means no effect
# Conditions: HEK293 ACTOne CNG channel cells, membrane potential fluorescence; series mostly up to 22.9 µM; activation (PDE inhibition): at the top concentration
# Outline: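 The readout is membrane depolarisation from a cAMP-sensing CNG channel, detected with a potential dye at ex 535/em 590. Cells were HEK293-derived (endogenous PDE-IV) at 1000 cells/well, titrated up to 22.9 uM final.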
# Sequence of 3',5'-cyclic-AMP phosphodiesterase 4B (Homo sapiens) (Q07343 whole entry, looked up): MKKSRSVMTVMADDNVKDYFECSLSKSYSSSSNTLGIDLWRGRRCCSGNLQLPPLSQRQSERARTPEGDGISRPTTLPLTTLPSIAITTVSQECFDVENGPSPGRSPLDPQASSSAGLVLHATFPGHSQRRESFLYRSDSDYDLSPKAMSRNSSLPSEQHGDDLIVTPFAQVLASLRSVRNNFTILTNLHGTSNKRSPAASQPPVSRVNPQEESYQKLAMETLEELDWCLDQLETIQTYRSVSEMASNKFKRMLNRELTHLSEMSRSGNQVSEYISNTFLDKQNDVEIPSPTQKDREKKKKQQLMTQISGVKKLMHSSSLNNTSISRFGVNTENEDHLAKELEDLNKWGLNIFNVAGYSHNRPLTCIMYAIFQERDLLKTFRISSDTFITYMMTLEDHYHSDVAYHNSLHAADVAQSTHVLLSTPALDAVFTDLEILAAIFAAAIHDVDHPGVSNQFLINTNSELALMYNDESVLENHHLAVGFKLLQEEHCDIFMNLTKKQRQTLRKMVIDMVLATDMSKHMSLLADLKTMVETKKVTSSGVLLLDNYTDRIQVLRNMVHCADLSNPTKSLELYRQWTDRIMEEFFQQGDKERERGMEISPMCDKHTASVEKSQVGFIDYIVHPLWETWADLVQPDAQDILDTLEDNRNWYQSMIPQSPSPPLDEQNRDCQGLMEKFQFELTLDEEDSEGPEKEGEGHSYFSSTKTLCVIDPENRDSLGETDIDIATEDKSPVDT
SMILES,outcome,activation (PDE inhibition)
Oc1cc(O)c2c(c1)O[C@H](c1ccc(O)c(O)c1)[C@H](O)C2,inactive,
CC(C)(C(=O)c1cccnc1)c1cccnc1,,15.2% (inactive)
Cc1ccnc(NS(=O)(=O)c2ccc(N)cc2)n1,,-12.3% (inactive)
C[C@H]1[C@H](NC(=O)/C(=N/OC(C)(C)C(=O)O)c2csc(N)n2)C(=O)N1S(=O)(=O)O (stereo in doubt),,1.34% (inactive)
Oc1ccc(O)cc1,,-11.8% (inactive)
CCOC(=O)n1ccn(C)c1=S,,6.48% (inactive)
COc1c(C)c2c(c(O)c1C/C=C(\C)CCC(=O)O)C(=O)OC2,inactive,
C=C(CC)C(=O)c1ccc(OCC(=O)O)c(Cl)c1Cl,,3.18% (inactive)
CC(=O)c1ccc2c(c1)N(CCCN1CCC(CCO)CC1)c1ccccc1S2,,17.7% (inactive)
CNCCC=C1c2ccccc2CCc2ccccc21,inactive,
C[C@H](O)C(=O)Nc1c(I)c(C(=O)NC(CO)CO)c(I)c(C(=O)NC(CO)CO)c1I,,8.69% (inactive)
Oc1ccc(Cl)cc1Sc1cc(Cl)ccc1O,,-7.57% (inactive)
C1CCc2nnnn2CC1,inactive,
O=C1CCC(c2ccc(-n3ccnc3)cc2)=NN1,,-13.4% (inactive)
O=C(CCCN1CCC(O)(c2ccc(Br)cc2)CC1)c1ccc(F)cc1,,19.6% (inactive)
CN1CCC(=C2c3ccccc3Sc3ccccc32)CC1,,8.77% (inactive)
NCCc1ccn[nH]1,,-1.63% (inactive)
CN1[C@@H]2CC[C@H]1CC(OC(=O)c1c[nH]c3ccccc13)C2 (stereo not given in full),,4.64% (inactive)

# Tested on: not listed separately
# Assay: Cellular Toxicity (caspase-3) Jurkat (AID 655; active = well fitted curve in the direction sought with a large enough effect; an effect the other way counts as inactive or inconclusive;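 note: cells exposed to compound for 16 h at 37 °C before reading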; note: potency is the fitted concentration of half-maximal effect)
# Conditions: Jurkat caspase-3 activation, luminescence; series mostly up to 92.2 µM; caspase-3 activation: at the top concentration
# Outline: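 Jurkat cells (5000/well) in complete medium were treated with compounds for 16 hr at 37 °C, then Caspase-Glo 3/7 luminescence was read after 20 min at room temperature. Data normalized to DMSO (basal) and 100 uM tamoxifen (100%); AC50 from Hill fit.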
SMILES,Potency,caspase-3 activation
COc1cccc2c1C(=O)c1c(O)c3c(c(O)c1C2=O)C[C@@](O)(C(C)=O)C[C@@H]3O[C@H]1C[C@H](N)[C@H](O)[C@H](C)O1,5.01 nM (active),
NC(=NCCCCCCN=C(N)/N=C(\N)Nc1ccc(Cl)cc1)/N=C(\N)Nc1ccc(Cl)cc1,,4.07% (inactive)
Oc1ccc(O)cc1,,-9.11% (inactive)
C=C(CC)C(=O)c1ccc(OCC(=O)O)c(Cl)c1Cl,,-2.25% (inactive)

# Tested on: not listed separately
# Assay: Cellular Toxicity (caspase-3) SHSY5Y (AID 657; active = well fitted curve in the direction sought with a large enough effect; an effect the other way counts as inactive or inconclusive;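 note: cells exposed to compound for 16 hours at 37 °C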)
# Conditions: SH-SY5Y caspase-3 activation; series mostly up to 91.7 µM; caspase-3 activation: at the top concentration
# Outline: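 SH-SY5Y human neuroblastoma cells (1500/well) were treated with compounds for 16 h at 37 °C, then Caspase-Glo 3/7 luminescence was read after 1 h at room temperature. Data normalized to DMSO and 10 uM staurosporine; AC50 from Hill fits.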
row,SMILES,caspase-3 activation
1,NC(=NCCCCCCN=C(N)/N=C(\N)Nc1ccc(Cl)cc1)/N=C(\N)Nc1ccc(Cl)cc1,5.45% (inactive)
2,Oc1ccc(O)cc1,-9% (inactive)
3,C=C(CC)C(=O)c1ccc(OCC(=O)O)c(Cl)c1Cl,-0.0856% (inactive)
4,Oc1ccc(Cl)cc1Sc1cc(Cl)ccc1O,4.88% (inactive)

# Tested on: not listed separately
# Assay: Cellular Toxicity (caspase-3) BJ (AID 658; active = well fitted curve in the direction sought with a large enough effect; an effect the other way counts as inactive or inconclusive;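 note: cells exposed to compound for 16 hours; 0% = DMSO basal and 100% = 10 µM staurosporine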)
# Conditions: BJ fibroblasts, luminescence, normalized: DMSO 0%, staurosporine 100%; series mostly up to 91.7 µM; caspase-3 activation: at the top concentration
# Outline: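 Luminescent aminoluciferin-substrate cleavage reports caspase 3/7 activity in normal human BJ fibroblasts after 16 hr compound exposure at 37 °C. Normalized to DMSO (basal) and 10 uM staurosporine (100%); AC50 from Hill fit of concentration-response.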
row,SMILES,caspase-3 activation
1,NC(=NCCCCCCN=C(N)/N=C(\N)Nc1ccc(Cl)cc1)/N=C(\N)Nc1ccc(Cl)cc1,-4.67% (inactive)
2,Oc1ccc(O)cc1,-2.95% (inactive)
3,C=C(CC)C(=O)c1ccc(OCC(=O)O)c(Cl)c1Cl,-3.29% (inactive)
4,Oc1ccc(Cl)cc1Sc1cc(Cl)ccc1O,-1.61% (inactive)
